Data on 27 compounds can be found in PubChem BioAssay (EPA / NIEHS).

Calls of active or inactive are those of the source. Rule for the calls: active = hit-call score of the fitted dose curve at least 0.9, where 1 is the maximum; inactive = score below 0.9.

The nature of this test: CEETOX_H295R_OHPROG: CeeTox H295R High-throughput Steroidogenesis Assay for OH-Progesterone (OHPROG) (AID 2283435). The settings on record: actives raise or lower the signal. As for the experimental part:
CEETOX_H295R is a cell-based, multiplexed-readout assay that uses H295R, a human adrenal gland cell line, with measurements taken at 48 hours after chemical dosing in a 96-well plate.CEETOX_H295R_OHPROG is one of 23 assay component(s) measured or calculated from the CEETOX_H295R assay. It is designed to make measurements of hormone induction, a form of inducible reporter, as detected with absorbance signals by HPLC-MS-MS technology.Data from the assay component CEETOX_H295R_OHPROG was analyzed into 1 assay endpoint. This assay endpoint, CEETOX_H295R_OHPROG, was analyzed with bidirectional fitting relative to DMSO as the negative control and baseline of activity. Using a type of inducible reporter, gain or loss-of-signal activity using HPLC-MS-MS was used to understand synthesis of 17alpha-hydroxyprogesterone in H295R cell line at 48hr of chemical exposure. To generalize the intended target to other relatable targets, this assay endpoint is annotated to the steroid hormone intended target family, where the subfamily is progestagens.
Cell culture and media preparation procedures were conducted in accordance with OECD Test No. 456 guidelines, with minor modifications. H295R cells (ATCC CRL-2128) were expanded for 5 passages and frozen in batches in liquid nitrogen. Prior to the steroidogenesis assay, H295R cells were thawed and passed at least 4 times. The maximum passage was 10. Cells were maintained in a 1:1 mixture of DMEM/F12 supplemented with 5ml/L ITS+ Premix (BD Bioscience) and 12.5 ml/L Nu-Serum (BD Bioscience). After seeding cells into 96-well plates at 50-60% confluency, cells were allowed to adhere overnight. Prior to chemical testing, culture medium was replaced with 175 uL medium containing 10 uM forskolin to stimulate steroidogenesis for 48 hours. Following prestimulation, forskolin medium was replaced with medium containing test chemical solubilized in DMSO (ensuring a final concentration of 0.1% DMSO). Test chemicals were incubated for 48 hours, then the medium was removed and split into 2 vials containing approximately 75uL each, and stored at -80 C prior to hormone analysis. For steroid quantification, media samples were shipped to OpAns, LLC (Durham, NC) on dry ice, and samples were thawed to room temperature prior to liquid-liquid extraction. Steroid hormones were extracted from media samples using methyl tertbutyl ether (MTBE). An extra derivatization with dansyl chloride was included for estrogen (estrone and estradiol) detection only. Steroid hormones were separated by HPLC, eluted using a reverse phase C18 gradient with electrospray positive ionization, followed by quantification by tandem mass spectrometry (MS/MS). Data were acquired on a MassHunter Workstation Acquisition version B03.01 (Agilent Technologies, Inc.) and processed using MassHunter Quantitative Analysis for QQQ. Accuracy was determined for each hormone analyte from 3 standards to determine upper and lower limits of quantification (ULOQ and LLOQ, respectively) using a 7-point standard curve. Precision and accuracy of the extraction and quantification methods were calculated as the percent relative standard deviation (%RSD) of the spiked standards and percent spiked standard recovered, respectively. […] Test medium was removed following chemical exposure, and cell viability was evaluated in the same wells by MTT. MTT procedures were as follows: after removal of test medium, 500 uL of 0.5 mg/ml of 3-[4,5-dimethylthiazol-2-y]2,5-diphenyltetrazoliumbromide solution was added to the cells. Following a 4-hour incubation at 37 C and 5% CO2 to allow formazan-crystal formation, the MTT solution was removed and blue formazan salt crystals were solubilized using 500uL anhydrous isopropanol with shaking for 20 minutes. Absorbance was read at 570 and 650nm using a Packard Fusion microplate reader. Background correction of absorbance units was used to determine percent change relative to controls. […]
Consider `CNC(=O)Oc1cccc2c1OC(C)(C)C2`, for which the compound was classed as inactive. For the compound `CCCCCCCCCCCCCN1CC(C)OC(C)C1` (configuration not stated), the AC50 (usually the concentration at which the activity in the assay is half-maximal) was 17.6 µM (active). Regarding `CC(C)(O)c1cnn2c(-c3ccc(F)c(-c4c(F)cccc4C#N)c3)cnc2n1`, the AC50 was 0.408 µM (active).

For the compound `CCOC(=O)[C@]1(c2ccccc2)Oc2ccccc2[C@@H]1N`, the AC50 is 3.16 µM (active). On the same count and under the same terms, the value for `Cc1cc(N=Nc2ccccc2C)ccc1N` was 1.79 µM (active). On the same count and under the same terms, the same measure for `O=C(Nc1ccccc1)c1ccccc1I`: 40.9 µM (active); for `Cc1cccc(N)c1N`: 18.5 µM (active). For `Nc1ccc(N=Nc2ccccc2)cc1`, the AC50 is 12.6 µM (active).

As for `Cc1ccc(N=C=O)cc1N=C=O`, the compound was classed as inactive. On the same count and under the same terms, the value for `N#CC(Br)(Br)C(N)=O` was “inactive”; that for `CCCCCOC(=O)c1ccccc1C(=O)OCCCCC` was “inactive”. The same measure, in the same setting: the same measure for `Cn1cc(-c2ccccc2)c(=O)c(-c2cccc(C(F)(F)F)c2)c1`: “inactive”.

As to `CC(C)(C)C(O)(CCc1ccc(Cl)cc1)Cn1cncn1` (configuration not stated), the AC50 is 0.552 µM (active).

Turning to `Nc1ccc(Oc2ccc(N)cc2)cc1`, the compound was classed as inactive. Same read-out and setting: the value for `Oc1ccc2ccc3cccc4ccc1c2c34` was “inactive”; that for `O=[N+]([O-])c1ccc(Oc2ccc(Cl)cc2Cl)cc1` was “inactive”. Consider `CCOc1cccc(C2(N3CCN(c4ccccc4)CC3)CCC(C)CC2)c1` (configuration not stated), for which the AC50 was 35.7 µM (active). As for `COP(=S)(OC)SCN1C(=O)c2ccccc2C1=O`, the result was inactive. In the case of `CCC(C)c1ccc(O)cc1` (configuration not stated), the half-maximal activity concentration (AC50) is 22.5 µM (active).

Take `Nc1ccc(Cc2ccc(N)cc2)cc1`: the concentration at half-maximal activity (AC50) was 4.68 µM (active). Same read-out and setting: the value for `c1ccc2c(c1)-c1cccc3cccc-2c13` was 30.7 µM (active). Consider `CC(C)N(Cc1ccccc1)C(=O)C(C)(C)C`, for which the call was inactive.

With `O=C(Oc1ccc(Br)cc1)N1CCN2CCC1CC2`, the AC50 is 12.8 µM (active). Same read-out and setting: the value for `c1ccc(NNc2ccccc2)cc1` was 48.6 µM (active). For `Nc1ccc(Cl)cc1N`, the call was inactive. Still for that read-out and setting: the same measure for `c1ccc(N=Nc2ccccc2)cc1`: “inactive”; for `O=P(OCCCl)(OCCCl)OCCCl`: “inactive”.
